Source: PubChem BioAssay AID1851 (National Center for Advancing Translational Sciences (NCATS), 2009)
Screen size: about 16,000 compounds; about 5,800 (36%) were called active. Another 23% or so got no clear call; they are omitted. Calls follow the shape of the dose curve; as a rule, active = well fitted curve in the direction sought with a large enough effect; inconclusive = small, poorly fitted or top-dose-only effect, or effect the other way; inactive = no such curve, though single readings can be large or run the other way. Some of the results follow.

The compounds below were run against Cytochrome P450 2C19 (Homo sapiens) (UniProt P33261) (assay: Cytochrome panel assay with activity outcomes). Details: recombinant CYP, pro-luciferin dealkylation, luminescence, p450-cyp2c19; series mostly up to 57.1 µM; activity, negative = inhibition: at the top concentration.
Cytochrome P450 2C19 (Homo sapiens), sequence (P33261 whole entry, looked up): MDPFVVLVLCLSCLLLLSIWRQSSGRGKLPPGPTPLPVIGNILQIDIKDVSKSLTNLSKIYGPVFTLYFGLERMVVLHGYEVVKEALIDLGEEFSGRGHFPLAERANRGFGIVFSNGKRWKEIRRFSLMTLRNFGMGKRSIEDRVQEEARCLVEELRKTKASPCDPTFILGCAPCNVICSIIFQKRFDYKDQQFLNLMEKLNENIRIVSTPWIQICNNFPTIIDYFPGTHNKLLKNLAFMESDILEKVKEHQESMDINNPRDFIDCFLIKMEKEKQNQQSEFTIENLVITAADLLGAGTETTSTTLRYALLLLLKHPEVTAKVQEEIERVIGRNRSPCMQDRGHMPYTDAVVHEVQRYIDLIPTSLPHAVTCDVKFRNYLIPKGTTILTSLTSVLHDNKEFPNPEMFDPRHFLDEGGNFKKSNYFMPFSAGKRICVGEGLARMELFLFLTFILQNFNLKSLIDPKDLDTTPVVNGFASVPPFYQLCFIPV
% is scaled to controls: 0 for no effect and ±100 for the full control effect.

activity, negative = inhibition, inactive:
S=c1nc[nH]c2c1ncn2Cc1ccco1 -0.307% [at 11.4 µM]
C#CCCCO/N=C1/C[C@@H](O)[C@@H](O)[C@@H]2[C@@H]3C(=O)N(CC)C(=O)[C@H]3CC[C@@H]12 -28.6% [at 11.4 µM]
Cc1ccc(-c2cnc(NC(=O)CCC(=O)N3CCCCC3)n2C)cc1 -26.8%
CC(C)N1CCN(c2ccncc2S(=O)(=O)N2CCCCC2)CC1 -23.9% [at 11.4 µM]
Cn1cccc1C(=O)N1CCC2(CC1)CN(Cc1ccc(C#N)cc1)C2 41.3%
CC(C)COP(=O)(OCC(C)C)C(O)c1ccccc1F (stereo not drawn) -5.54%
CS(=O)(=O)Nc1cccc(-c2ccc3ncnc(NCCN4CCOCC4)c3c2)c1 -39.7%
O=C(O)/C=C\c1cnc[nH]1 -4.94%
Fc1ccc([C@H]2CCNC[C@H]2COc2ccc3c(c2)OCO3)cc1 13.9%
CCOC(=O)Nc1ccc(C(=O)NCC2CCCO2)cc1 (stereo not drawn) 14.5%
C[C@@H]1C[C@@H]2[C@H]3CCC4=CC(=O)C=C[C@]4(C)[C@]3(Cl)[C@@H](O)C[C@@]2(C)[C@@]1(O)C(=O)CO 15.2%
Cc1cccc(NC2=NC(=S)N(c3ccc(C(=O)O)cc3)C23CCCCC3)c1 -54.6%
CN(C)c1ncc2nc(-c3ccc(Cl)cc3)c(=O)n(Cc3ccc(F)cc3)c2n1 -31.2%
CC(C)NC(=O)N1CCCC2(CCN(C(=O)c3cc(C(F)(F)F)cc(C(F)(F)F)c3)CC2)C1 -15.9%
NCCSS(=O)(=O)CCN 4.15% [at 11.4 µM]
CCOC(=O)CCN1C(=O)[C@H]2[C@H]3[C@H](O)[C@H](O)C/C(=N/OC/C=C(\C)CCC=C(C)C)[C@@H]3CC[C@@H]2C1=O 6.34% [at 11.4 µM]
CCOc1cc(CNCCCN2CCOCC2)cc(Br)c1OCC(=O)Nc1cccc(C(F)(F)F)c1 -58.3%
O=C(NNC(=S)Nc1ccccc1)c1ccco1 21.4%
COc1ccc(CNC(=O)C2CC(c3ccc(OC)cc3)=NO2)cc1 (stereo not drawn) -2.25%
O=c1cnc2cnc(N3CCOCC3)nc2n1C1CC1 -17.2%
C=C(C)COc1ccc2c(c1)CCC1C2CC[C@]2(C)C(=O)/C(=N/O)CC12 (stereo partly drawn) 19.2% [at 11.4 µM]
O=C(O)c1cc(S(=O)(=O)N2CCCCC2)ccc1F -3.99%
Cc1ccc(C)c(C(=O)CN2C(=O)c3ccccc3S2(=O)=O)c1 -41.5%
COc1c(Cl)cc(Cl)cc1CNCCNCCO 14.6%
C[C@@H]1NCC[C@H](CC(=O)O)[C@H]1CC(=O)O 4.52% [at 11.4 µM]
Cc1cc(OC(=O)c2ccccc2Cl)cc(=O)n1C -13.3%
CN(C)Cc1ccccc1-c1nccc(NC2CC2)n1 15.1%
O=C(O)[C@@H]1[C@@H](C(=O)Nc2ccccc2)[C@@H]2C=C[C@@H]1O2 -3.64% [at 11.4 µM]
CNc1ncnc2c1ncn2[C@@H]1O[C@H](CO)[C@@H](O)[C@@H]1O -11.9% [at 25.6 µM]
OCCNc1nc2ccccc2[nH]1 -39.8%
CSc1nc(O)c(Cc2ccccc2)c(=O)[nH]1 -4.58%
Cc1ccc(-c2nnc(-c3ccc4ccccc4c3)o2)cc1 10.3% [at 11.4 µM]
CC[C@H]1CN(C)[C@H]2Cc3c([nH]c4ccccc34)C(=O)C[C@H]1[C@H]2C(=O)OC 22.2% [at 11.4 µM]
C=C[C@]1(C)C[C@H](OC(=O)CO)[C@]2(C)C3C(=O)CC[C@]3(CC[C@H]2C)[C@H](C)[C@H]1O (stereo partly drawn) -15.4% [at 11.4 µM]
COc1ccc(COC(=O)N/N=C2/C[C@@H](O)[C@@H](O)[C@@H]3[C@H]4C(=O)N(c5ccc(F)cc5F)C(=O)[C@@H]4CC[C@@H]23)cc1 -19.3% [at 11.4 µM]
O=C(O)c1ccccc1-c1ccccc1C(=O)Nc1ccc2c(c1)Cc1ccccc1-2 37.2% [at 11.4 µM]
COCCn1c(Cc2ccccc2)nnc1SCc1nc2ccccc2c(=O)[nH]1 56%
CCOc1ccc(-n2ccnc2SCC(=O)Nc2nnc(C)s2)cc1 -17.5%
CCNc1ncc2nc(-c3ccc(Cl)cc3)c(=O)n(C)c2n1 -25.3%
Cc1ccc(NC(=O)Cn2cnc3c(cnn3C(C)(C)C)c2=O)cc1 -26.7%
Cc1ccc(-c2c(C#N)c(N)n(-c3ccccc3)c(=O)c2C#N)cc1 -29.3%
Nc1cc(=O)[nH]c(N)n1 27.3%
CCS(=O)(=O)N1CCC(C(=O)NCCCN2CCCC2)CC1 -1.56%
COc1ccc(NC(=O)N2CC[C@@]3(CCCN(C(C)=O)C3)C2)cc1 -14.5%
COc1ccc(/C=N\NC(=O)C2C(=O)NCC2c2ccccc2)cc1O (stereo not drawn) -11.8%
COc1cccc(N2CCN(C(=O)Nc3ccc4c(c3)NC(=O)CO4)CC2)c1 -26.8%
CS(=O)(=O)N1CCC2(CCN(Cc3nccs3)CC2)CC1 -15.5%
O=C(O)c1nnsc1-c1csnn1 -19.5% [at 11.4 µM]

AC50, inactive:
CCOC(=O)N1CCN(S(=O)(=O)c2ccc3[nH]cc(C(=O)O)c(=O)c3c2)CC1
COCC(=O)N1CCC2(CCCN(C(=O)Nc3cccc(F)c3)C2)CC1

AC50, active:
Fc1cc(Br)ccc1NC(=S)NCCc1ccccc1 1.58 µM
Cc1nc2c(n1C1CCCCC1)C(=O)c1ccccc1C2=O 2.82 µM
O=C1CC(SC(=Nc2ccccc2)Nc2ccccc2)C(=O)N1c1cccc(Cl)c1 (stereo not drawn) 2.24 µM
O=C(CCc1nc(-c2ccccc2)c(-c2ccccc2)o1)OCc1ccc(Cl)cc1 6.31 µM
FC(F)(F)c1cc(-c2ccco2)nc(NCCc2ccccc2)n1 1.78 µM
O=C1c2ccccc2NC(c2ccc(F)cc2)N1Cc1ccco1 (stereo not drawn) 3.55 µM
COc1ccc(CNC(=O)C(c2ccc(C)cc2)N(Cc2cccs2)C(=O)c2ccc3c(c2)OCCO3)cc1 (stereo not drawn) 2.82 µM
CCCCCCCCC(=O)N/N=C/c1cccc(Br)c1 2 µM
CCOC(=O)C1CCN(Cc2cnc(Oc3ccc(OC)cc3)s2)CC1 7.94 µM
Cc1cc(C2C(C#N)=C(N)OC3=C2C(=O)CC(C)(C)C3)c(C)s1 (stereo not drawn) 4.47 µM
c1cncc(CNc2nc(-c3ccc4c(c3)OCO4)nc3ccccc23)c1 10 µM
O=C(CN(Cc1ccco1)C(=O)c1ccccc1)Nc1ccc(Cl)c(Cl)c1 3.16 µM
O=C(OCc1nc2ccccc2s1)c1ccc(Br)s1 0.447 µM
CCc1ccc(OCC(=O)NC(=S)Nc2ccc(F)cc2)c(Br)c1 8.91 µM
O=[N+]([O-])c1ccc(Cl)c(/C=N/N2CCN(Cc3ccccc3Cl)CC2)c1 3.98 µM
COc1ccc([C@@H]2CC(=O)c3c(O)cc(O)cc3O2)cc1O 5.01 µM
Cc1ccc(CSc2nnc(-c3ccncc3)n2CC2CCCO2)cc1 (stereo not drawn) 4.47 µM
COc1ccccc1CCn1c(=O)c(-c2ccc(F)cc2)nc2cncnc21 0.316 µM
CCN(CC)c1ccc2c(c1)OC(N)=C(C#N)C2c1cccnc1 (stereo not drawn) 0.891 µM
COC(=O)C1CSC(C(=O)OC)N1C(=O)Nc1c(C)cccc1C (stereo not drawn) 7.94 µM
COc1ccc(-n2c(=O)c(-c3cccs3)nc3cncnc32)cc1 15.8 µM
O=C(NCCOC(=O)c1ccc(C(=O)OCCNC(=O)c2cccnc2)s1)c1cccnc1 7.94 µM
CCOc1cc(CNCCO)c(Cl)cc1OCC(=O)NCCc1ccccc1 4.47 µM
O=S(=O)(Nc1ccc2c(c1)OCCO2)c1cccc2cccnc12 3.55 µM
COc1ccccc1CNC(=O)CCCn1c(=O)c2ccccc2n(CC(=O)NC2CCCC2)c1=O 7.94 µM
CCOC(=O)c1cnn(-c2nc(-c3cccc(F)c3)cs2)c1C(F)(F)F 2.82 µM
CCCc1ccc(C2C3=C(CC(C)(C)CC3=O)NC3=C2C(=O)c2ccccc23)cc1 (stereo not drawn) 4.47 µM
COc1cccc(-c2cc(NCc3ccccc3OC)ncn2)c1 7.94 µM
CCCCNC(=S)NNC(=O)c1sccc1C 0.794 µM
Cc1nn(C)c(Oc2cccc(Cl)c2)c1C=O 6.31 µM
COc1ccc(CNc2ncnc3ccc(-c4cccc(NS(C)(=O)=O)c4)cc23)c(OC)c1 2.51 µM
CCOC(=O)N1CCN(c2nc(-c3cccs3)cc(C(F)(F)F)n2)CC1 3.98 µM
Cc1ccc(C(=O)N/C(=C/C=C/c2ccccc2)C(=O)NCc2ccco2)cc1 2.24 µM
c1ccc2nc(-c3ccncc3)ccc2c1 3.55 µM
N#C/C(=C\c1cc(Cl)cc(Cl)c1O)C(=O)NC1CCCCC1 15.8 µM
CCOC(=O)c1c(NC(=O)CCc2ccc(CC)o2)sc(C)c1C 5.62 µM
O=C(OC(C(=O)NC1CCCC1)c1ccncc1)C1=Cc2ccccc2OC1 (stereo not drawn) 1.12 µM
Cc1noc(C)c1-c1ccc2ncnc(NCc3cccs3)c2c1 1.26 µM
